Reference: PubChem BioAssay (NCATS)
Values joined by “and” are separate entries in the source; they are usually repeats but may differ in a detail not shown here. Equal entries are not always repeated. Inconclusive results are not listed. Active and inactive are the calls of the source. Unless noted, the call rests on the fitted dose curve; in most records, active means well fitted curve in the direction sought with a large enough effect; inconclusive means small, poorly fitted or top-dose-only effect, or another doubt; inactive means no such curve, though single readings can be large; an effect the other way counts as inactive or inconclusive.

Columns and labels:
[1] = Cell Viability - BJ (AID 421; calls by dose curve;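 further: potency means the concentration at half of the fitted maximal effect; cells exposed to compound for 40 hours at 37 °C before readout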); settings: BJ fibroblast viability, qHTS
Summary of the method: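 Cytotoxicity in human BJ foreskin fibroblasts is scored as loss of cellular ATP after a 40-hour exposure, measured by luciferase luminescence. Controls are DMSO and 100 uM tamoxifen.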

[2] = Cell Viability - MRC5 (AID 434; calls by dose curve;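 further: potency means the concentration at half of the fitted maximal effect; cells exposed to compound for 40 hours at 37 °C; potency reflects cytotoxicity seen as loss of intracellular ATP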); settings: MRC5 lung fibroblast viability, qHTS
Summary of the method: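 ATP luminescence read-out (CellTiter-Glo, 20 min RT) after 40 hr, 37 °C compound exposure of 1500 MRC5 cells/well. Data normalized to DMSO (basal) and 100 uM tamoxifen (100% inhibition); AC50 from standard Hill equation.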

[3] = Cellular Toxicity (caspase-3) HepG2 (AID 654); settings: HepG2 caspase-3 activation, luminescence; series mostly up to 92.2 µM;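 further: cells exposed to compound for 16 hours before reading; 0% = DMSO alone and 100% = caspase signal from 100 µM tamoxifen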
Summary of the method: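 Caspase 3/7 activation is measured as a luminescence increase (aminoluciferin substrate) after 16 h compound exposure of human hepatocarcinoma HepG2 cells. AC50 values are Hill fits, scaled between DMSO baseline and 100 uM tamoxifen stimulation.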

[4] = Cellular Toxicity (caspase-3) Jurkat (AID 655); settings: Jurkat caspase-3 activation, luminescence; caspase-3 activation: at 92.2 µM (top of the series), DMSO = 0%, tamoxifen = 100%;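 further: cells exposed to compound for 16 h at 37 °C before reading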
Summary of the method: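 Jurkat cells (5000/well) in complete medium were treated with compounds for 16 hr at 37 °C, then Caspase-Glo 3/7 luminescence was read after 20 min at room temperature. Data normalized to DMSO (basal) and 100 uM tamoxifen (100%); AC50 from Hill fit.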

[5] = Cellular Toxicity (caspase-3) SHSY5Y (AID 657); settings: SH-SY5Y caspase-3 activation; series mostly up to 91.7 µM
Summary of the method: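 SH-SY5Y human neuroblastoma cells (1500/well) were treated with compounds for 16 h at 37 °C, then Caspase-Glo 3/7 luminescence was read after 1 h at room temperature. Data normalized to DMSO and 10 uM staurosporine; AC50 from Hill fits.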

[6] = Cellular Toxicity (caspase-3) BJ (AID 658); settings: BJ fibroblasts, luminescence; Potency: caspase-3 activation; series mostly up to 91.7 µM
Summary of the method: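 qHTS, BJ fibroblasts, 1000 cells/well; 5 hr preincubation, 16 hr compound, 37 °C; Caspase-Glo 3/7 reagent, 1 hr RT; luminescence. DMSO = 0%, 10 uM staurosporine = 100%. Hill-equation AC50.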

[7] = Cellular Toxicity (caspase-3) MRC-5 (AID 659); settings: MRC-5 cells, luminescence, normalized: DMSO 0%, 10 µM staurosporine 100%; series mostly up to 91.7 µM
Summary of the method: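 MRC-5 fibroblasts, 1500/well; 16 h cpd, 37 °C; Caspase-Glo 3/7, 1 h RT; lumi read. Norm: DMSO = 0%, 10 uM staurosporine = 100%. Hill-fit AC50 from qHTS conc-response.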

[8] = Cellular Toxicity (caspase-3) Mesangial (AID 660); settings: mesangial cells, normalized: DMSO 0%, 100 µM tamoxifen 100%; series mostly up to 91.7 µM;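 further: combined caspase 3 and 7 activity read by Caspase-Glo luminescence; cells exposed to compound for 16 h before the caspase read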
Summary of the method: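 Caspase 3/7 activation measured by Caspase-Glo 3/7 luminescence (20 min, room temperature) following 16 h exposure of mesangial cells (1000/well); AC50 from Hill-equation fit, normalized to DMSO and 100 uM tamoxifen.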

[9] = Cellular Toxicity (caspase-3) SK-N-SH (AID 661); settings: SK-N-SH caspase-3 activation, qHTS, DMSO as zero, staurosporine as full; series mostly up to 91.7 µM
Summary of the method: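 Caspase 3/7 activation was read by luminogenic substrate cleavage after 16 hour treatment of SK-N-SH cells. Signal was scaled between DMSO and 10 uM staurosporine, and concentration-response data were fitted with the Hill equation for AC50.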

[10] = Cellular Toxicity (caspase-3) Hek293 (AID 664); settings: HEK293 caspase-3 activation, DMSO = 0%, 100 µM tamoxifen = 100%; at 92.2 µM (top of the series);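 further: cells exposed to compound for 16 h at 37 °C before readout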
Summary of the method: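 Concentration-response qHTS: caspase 3/7 activation measured by luminescent aminoluciferin substrate cleavage after 16 h compound exposure of Hek 293 cells. AC50 from Hill equation, with DMSO as basal and 100 uM tamoxifen as 100%.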

[11] = Cellular Toxicity (caspase-3) Renal Proximal Tubule (AID 667); settings: renal proximal tubule cells, primary cells freshly taken from rat; Potency: caspase-3 activation; series mostly up to 91.7 µM;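 further: cells exposed to compound for 16 hours at 37 °C before detection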
Summary of the method: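 Primary rat proximal tubule cells, 1000/well, 5 h plating at 37 °C, then compound 16 h at 37 °C. Caspase-Glo 3/7 reagent, 1 h RT, luminescence. Normalized to DMSO (basal) and 10 uM staurosporine (100%); Hill-fit AC50.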

[12] = MultiTox-Fluor Cytotoxicity Assay - LYMP1-001 - Dead Cells (AID 946); settings: LYMP1-001 lymphoblastoid cells, dead-cell protease fluorescence; series mostly up to 92.2 µM;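 further: 0% = DMSO and 100% = tetraoctylammonium bromide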
Summary of the method: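 Seed 2500 LYMP1-001 cells/well, incubate 5 hr at 37 C; add compound, 16 hr at 37 C; add MultiTox-Fluor reagent, 60 min RT; read dead-cell fluorescence Ex/Em=485/520. Normalize to DMSO and 15 uM tetraoctylammonium bromide.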

[13] = Cell Viability - LYMP1-002 - Assay at 16 hr (AID 948); settings: LYMP1-002 lymphoblastoid cell viability; series mostly up to 92.2 µM;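 further: 0% = DMSO alone and full effect = 92 µM tetraoctylammonium bromide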
Summary of the method: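 Human lymphoblastoid cells (LYMP1-002), 2500/well, were preincubated 5 hr at 37 C, then exposed to compounds for 16 hr at 37 C in complete medium. Cellular ATP was read by CellTiter-Glo luminescence after 30 min at room temperature; AC50 from Hill fits.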

[14] = MultiTox-Fluor Cytotoxicity Assay - LYMP1-002 - Live Cells (AID 955); settings: LYMP1-002 lymphoblastoid live-cell protease fluorescence viability; series mostly up to 46.1 µM; further: on the % scale 0 is the no-effect control and ±100 the full control effect
Summary of the method: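 After 16 h compound exposure at 37 C, live LYMP1-002 lymphoblastoid cells (2500/well) were quantified by cleavage of cell-permeant GF-AFC substrate, read at 405/510 nm after 60 min. Concentration-response fitted with Hill equation for AC50.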

[15] = Cell Viability - LYMP1-003 - Assay at 24 hr (AID 963); settings: LYMP1-003 lymphoblastoid cell viability; series mostly up to 92.2 µM;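 further: plate controls were DMSO only for no effect and tetraoctylammonium bromide positive control for full effect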
Summary of the method: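 Concentration-response qHTS: ATP loss measured by CellTiter-Glo luminescence after 24 h compound exposure at 37 C. Cells were LYMP1-003 human lymphoblastoid, 2500 per well. AC50 derived via standard Hill equation modeling.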

[16] = Cell Viability - LYMP2-026 (AID 989); settings: LYMP2-026 lymphoblastoid cell viability, qHTS; series mostly up to 92.2 µM; further: on the % scale 0 is the no-effect control and ±100 the full control effect; nearly all actives have a fitted effect of over 50% in size
Summary of the method: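 Cytotoxicity read as ATP-dependent luminescence (CellTiter-Glo, 30 min room temperature) after 24 h compound treatment at 37 C. LYMP2-026 lymphoblastoid line seeded at 2500 cells/well; AC50 derived by standard Hill equation.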

[17] = Cell Viability - LYMP1-002 - Assay at 24 hr (AID 993); settings: LYMP1-002 lymphoblastoid cells viability; series mostly up to 92.2 µM; further: on the % scale 0 is the no-effect control and ±100 the full control effect
Summary of the method: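 qHTS cytotoxicity at 24 h: CellTiter-Glo ATP luminescence in lymphoblastoid line LYMP1-002 incubated with compound at 37 °C. Concentration-response modeled with the Hill equation for AC50; tetraoctylammonium bromide served as positive control.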

[18] = qHTS Assay for Identification of Small Molecule Inducers of Hypoxia Response (AID 2120; active means well fitted curve in the direction sought with a large enough effect in the signal ratio, with a control signal flat, not every such curve was filed as active; the % refers to the signal ratio; further: 0% is about no effect); settings: hypoxia response reporter cells, beta-lactamase ratio readout; series mostly up to 104 µM
Summary of the method: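 Reporter induction read as the CCF4 blue/green (460nm/530nm) emission ratio after 2.5 h dye loading at room temperature. ME-180 HRE-beta-lactamase cells received titrated compounds for 17 h at 37 degrees Celsius; AC50 values derived.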

[19] = target: Peroxisome proliferator-activated receptor alpha (Homo sapiens) (UniProt Q07869); assay: qHTS assay for small molecule agonists of the peroxisome proliferator-activated receptor alpha (PPARalpha) signaling pathway (AID 651778); settings: PathHunter PPARalpha complementation, chemiluminescence, 6 h; max response: active compounds read high; further: % of control where 0% means no effect
Peroxisome proliferator-activated receptor alpha (Homo sapiens), sequence (Q07869 whole entry, looked up, the tested form may be a part): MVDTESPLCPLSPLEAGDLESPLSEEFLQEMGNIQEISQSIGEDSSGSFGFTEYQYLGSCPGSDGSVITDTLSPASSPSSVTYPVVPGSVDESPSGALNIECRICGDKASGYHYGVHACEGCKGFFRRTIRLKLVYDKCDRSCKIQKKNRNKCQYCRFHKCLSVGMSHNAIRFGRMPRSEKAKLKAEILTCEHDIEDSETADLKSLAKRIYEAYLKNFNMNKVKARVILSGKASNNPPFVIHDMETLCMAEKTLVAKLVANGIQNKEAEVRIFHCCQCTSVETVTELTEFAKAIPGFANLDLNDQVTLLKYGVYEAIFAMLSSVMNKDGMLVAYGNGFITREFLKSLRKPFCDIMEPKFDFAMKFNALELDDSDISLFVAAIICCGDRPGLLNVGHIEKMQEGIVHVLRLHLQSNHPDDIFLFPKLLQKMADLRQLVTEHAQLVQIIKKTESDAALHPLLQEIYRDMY
Summary of the method: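 Enzyme-fragment complementation assay in which ligand-bound PPARalpha translocates and forms an active enzyme that generates chemiluminescence. Cells were plated overnight, exposed to compound for 6 hr at 37 C, and then given detection reagent for 60 min at room temperature.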

[20] = qHTS assay for cell viability of the p53RE-bla HCT-116 cell line (AID 743292); settings: p53RE-bla HCT-116 viability, ATP luminescence, 16 h; series mostly up to 95 µM; further: on the % scale 0 is the no-effect control and ±100 the full control effect; nearly all actives have a fitted effect of over 55% in size
Summary of the method: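 After plating at 4,000 cells per well and a 5 h rest at 37 C, HCT-116 cells carrying p53RE-bla received test chemicals in DMSO. Sixteen hours later at 37 C, CellTiter-Glo was added and luminescence recorded following 30 min at room temperature.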

CCCCC(CC)COCCCN (stereo not given)
inactive: Potency [1] > 92 µM | Potency [2] > 92 µM | Potency [3] | Potency [4] | Potency [5] | Potency [6] | outcome [7] | outcome [8] | outcome [9] | caspase-3 activation [10] -1.34% | Potency [11] | Potency [12] | Potency [13] | outcome [14] | Potency [15] | Potency [16] | Potency [17] | Potency [18] | max response [19] -9.53% | Potency [20]

CN(C)c1ccc(Cc2ccc(N(C)C)cc2)cc1
inactive: Potency [1] > 92 µM | Potency [2] > 92 µM | Potency [3] | Potency [4] | Potency [5] | Potency [6] | outcome [7] | outcome [8] | outcome [9] | caspase-3 activation [10] 2.63% | Potency [11] | Potency [12] | Potency [13] | outcome [14] | Potency [15] | Potency [16] | Potency [17] | Potency [18] | max response [19] 1.98% and -1.9% | Potency [20]

Oc1ccc2c(c1)OCO2
inactive: Potency [1] > 92 µM | Potency [2] > 92 µM | Potency [3] | Potency [4] | Potency [5] | Potency [6] | outcome [7] | outcome [8] | outcome [9] | caspase-3 activation [10] -2.85% | Potency [11] | Potency [12] | Potency [13] | outcome [14] | Potency [15] | Potency [16] | Potency [17] | Potency [18] | max response [19] -2.87% | Potency [20]

NC(=O)c1ccc([N+](=O)[O-])cc1
inactive: Potency [1] > 92 µM | Potency [2] > 92 µM | Potency [3] | Potency [4] | Potency [5] | Potency [6] | outcome [7] | outcome [8] | outcome [9] | caspase-3 activation [10] 0.417% | Potency [11] | Potency [12] | Potency [13] | outcome [14] | Potency [15] | Potency [16] | Potency [17] | Potency [18] | max response [19] -2.18% | Potency [20]

Nc1ccc(N=Nc2ccccc2)c(N)c1
inactive: Potency [1] > 92 µM | Potency [2] > 92 µM | Potency [3] | Potency [4] | Potency [5] | Potency [6] | outcome [7] | outcome [8] | outcome [9] | caspase-3 activation [10] -11.8% | Potency [11] | Potency [12] | Potency [13] | outcome [14] | Potency [15] | Potency [16] | Potency [17] | Potency [18] | max response [19] -3.41% | Potency [20]

Brc1ccc(-c2ccccc2)cc1
inactive: Potency [1] > 92 µM | Potency [2] > 92 µM | Potency [3] | Potency [4] | Potency [5] | Potency [6] | outcome [7] | outcome [8] | outcome [9] | caspase-3 activation [10] -0.717% | Potency [11] | Potency [12] | Potency [13] | outcome [14] | Potency [15] | Potency [16] | Potency [17] | Potency [18] | max response [19] -2.37% | Potency [20]
